Consider 69 compounds from ChEMBL document CHEMBL4513216, “Probing the Open Global Health Chemical Diversity Library for Multistage-Active Starting Points for Next-Generation Antimalarials” (ACS Infect Dis, 2020).

SMILES strings stand for the structures. The campaign covered roughly 69,000 compounds. About 8,600 (12%) showed an effect of 50% or more. Many of the other results were omitted from the sample, so strong results are more common in it than they were.

This assay deals with Plasmodium berghei. As to the kind of experiment: Screen against P. berghei liver stage (PbLuc), transformed with Luciferase, at 10uM. The note with it: tested at 10 uM. In kind it is functional, HepG2.
Consider `CCCOC1CCCN(c2ncnc3c2CCN(C(=O)C2CC2)C3)C1` (centres undefined), for which the INHIBITION is recorded as 49.9%.

As for `Cc1ccccc1-c1cncc(C2CCN(C(C)C)CC2)n1`, the INHIBITION is recorded as 32.8%. For `CC(C(=O)N1CCN(Cc2ccncc2)CC1)n1cncn1` (centres undefined) the value was 4.25%; for `CN1CCN(Cc2ccccc2CNC(=O)c2ccc(Br)cc2F)CC1`, 30.8%; for `NC(=O)C1CN(C(=O)Nc2ccccc2OCC(F)(F)F)CCO1` (centres undefined), 31.2%.

For `Cc1ccc(Cn2ccc(NS(C)(=O)=O)n2)cc1`, the INHIBITION was -36.5%. For `COCCN1CCCCC12CC(=O)N(c1ccccc1OC)C2` (centres undefined) the value was 93.7%; for `CC(C)COCC(NC(=O)c1ccccn1)c1ccco1` (centres undefined), 8.25%; for `Cc1cc(NC(=O)NCCC(=O)N2CCCc3ccccc32)no1`, 16.1%. The figure for `COCC(=O)NCC1CCC(c2nnc(-c3ccncc3)o2)CC1` (centres undefined) is 13.7%. In the case of `Cc1n[nH]c(C)c1C1COCCN1C(=O)c1ccc(Cl)o1` (centres undefined), the INHIBITION is on record as -0.482%. For `O=S(=O)(NCCc1ccccc1F)N1CCOCC1` the value was 53.8%.

For `O=C(NCc1cn2c(n1)CN(Cc1cccc(F)c1)CC2)C1CCC1`, the INHIBITION is reported as -14.4%.

Take `C[C@@H]1CN(C(=O)CCN2CCOCC2)CC[C@]1(C)O`: the INHIBITION amounted to 55%. The figure for `CS(=O)(=O)N1CCOCC2(CCN(Cc3ccc[nH]3)CC2)C1` is 57.1%; for `CN1CC2(CCCN(Cc3cccc(Oc4ccccc4)c3)C2)OC1=O` (centres undefined) it is 42.5%; for `Cn1ccnc1C1(O)CCCN(Cc2ccncc2)CC1` (centres undefined) it is 7.36%. The figure for `O=C(CCN1CCCCO1)N1CC[C@H](O)[C@@H](O)C1` is 28.7%; for `OCC1(NCc2cnc(-c3ccccn3)s2)CCOCC1` it is -16.4%. For `N#Cc1ccsc1C(=O)N1CCCN(Cc2cscn2)CC1` the value was -14%; for `Cn1ccc(C(=O)NCc2cccc(N3CCCCC3=O)c2)cc1=O`, 45.9%; for `CCN1CCCN(C(=O)c2ccc(NC(=O)CC(C)C)c(C)c2)CC1`, 76.6%.

Regarding `CCC(=O)N1CCC(Cc2ccccc2-c2ccccc2)(C(N)=O)C1` (centres undefined), the INHIBITION is 36.4%.

`Cc1ccccc1CC(=O)N(C)C1CCN(c2ccccn2)CC1`: the INHIBITION came to 42.9%. For `CSCC[C@@H](CO)NC(=O)c1ccc2nc(NS(C)(=O)=O)sc2c1` the value was 46.7%.

With `Fc1ccc(CN2CCCC(Cn3cncn3)C2)c2ncccc12` (centres undefined), the INHIBITION stood at -44.8%. For `Cc1ccc(CN(CCN(C)C)Cc2ccnn2C2CCCCO2)o1` (centres undefined) the value was 15.5%.

For the compound `CNC(=O)C1CN(c2ccc(F)cc2)CCN1` (centres undefined), the INHIBITION is given as 41.5%. For `O=S(=O)(CCCNCCn1cccn1)c1ccccc1` the value was -42.8%. The figure for `O=C(NC1CC(=O)N(C2CC2)C1)c1ccc(Cl)s1` (centres undefined) is 33.1%; for `Cc1c(C(=O)N2CCC(C(=O)c3nc4ccccc4s3)CC2)cnn1C` it is 11.025%. The figure for `CNC(=O)[C@H]1CC[C@@H]2[C@@H](CCN2CCOCc2ccccc2)O1` is 45.7%; for `Cc1ccccc1N1CCCN(C(=O)CCCS(N)(=O)=O)CC1` it is 21.6%.

As to `CC(=O)N1CC(=O)N(c2cccnc2)CC12CCN(Cc1nccs1)C2` (centres undefined), the INHIBITION is -3.52%. Take `c1ccc(CN2C[C@@H]3OCCN(c4ncccn4)[C@@H]3C2)nc1`: the INHIBITION came out at 38.1%. For `COc1ccc(C(=O)Nc2c(C(=O)N(C)C)nn(C)c2C)cc1` the value was 61.5%. The figure for `Cc1csc(C(Cc2ccsc2)NC(=O)Cn2cccnc2=O)n1` (centres undefined) is 34%. With `NC(=O)CN1CCOCC(Cc2ccccc2Cl)C1` (centres undefined), the INHIBITION was found to be 11.1%. For `CC(NC(=O)OC(C)(C)C)c1nnc(S(=O)(=O)Cc2ccc(Cl)cc2)o1` (centres undefined) the value was -19.1%. For `C[C@H]1CN(C(=O)c2cccc(F)c2Cl)CCN1S(C)(=O)=O` the value was 61.1%. For `CCc1nc(CN(C(C)=O)C2CCN(Cc3cnc(C)cn3)C2)no1` (centres undefined) the value was 12.4%; for `CC(NC(=O)c1cccc[n+]1[O-])C1CC1` (centres undefined), 9%; for `COCC(O)CN1CCC(NC(=O)c2ccccc2Cl)CC1` (centres undefined), 19.6%.

For `CN(C)C(=O)N1C[C@H]2CC[C@@H](C1)N(C(=O)CCCn1cncn1)C2`, the INHIBITION was found to be 6.8%. The figure for `CCn1cnnc1CCNc1nc(C)cc(C)c1C#N` is 32.775%; for `CC(=O)Nc1nc(CS(=O)(=O)CCCc2ccccc2)cs1` it is -25.2%. For `CCCc1nc(N(C)CCc2noc(C(C)C)n2)c2cnn(C)c2n1` the value was 42.3%; for `Cc1nc(CN2CCCC(Nc3ncnc4ccccc34)C2)no1` (centres undefined), 90.2%. The figure for `CN(C)C(=O)CN1C[C@H]2CCN(Cc3ccccc3)CC[C@H]2S1(=O)=O` is 60.3%.

Turning to `Cc1cc(C(=O)NCCN2CCC(C)CC2)nn1C(C)(C)C`, the INHIBITION is 36.8%. The figure for `CN(C)C(=O)COC[C@@]12CCC[C@@H]1CN(C1CCC1)C2` is 12.7%. As to `COc1ccc(Cl)cc1CN(C)CC(=O)Nc1ccnn1C(C)C1CC1` (centres undefined), the INHIBITION turned out to be -75.4%.

As for `CN(Cc1ccccn1)C1COC2(CCN(Cc3cccnc3)CC2)C1` (centres undefined), the INHIBITION is on record as 38.1%.

On to `Cc1ncc2c(c1C(=O)O)CCN(c1ncc(F)cn1)C2`, for which the INHIBITION worked out at 7.24%. The figure for `COCCN1CCC2(CC1)CC(NC(=O)C(C)C)c1ccccc1O2` (centres undefined) is 55.5%. For `CCN1CCN(c2nc3cn(-c4cnn(CC)c4)c(=O)c-3c[nH]2)CC1` the value was 36.6%. For `CN(CCCOc1ccccc1Cl)C(=O)CN1C[C@H]2CC[C@@H](CC1=O)N2` the value was 17%.

As for `CN1CCO[C@@H]2CN(C(=O)c3ccc4[nH]ccc4c3)CC[C@@H]2C1`, the INHIBITION is 43%.

For the compound `CS(=O)(=O)NC[C@]12COC[C@H]1CN(C(=O)C1CC(F)(F)C1)C2`, the INHIBITION is recorded as 57.5%. The figure for `COc1ccc(-c2csc(N)c2C#N)cc1OC` is 1.58%; for `Cc1cc(NC(=O)CNCc2csc(-c3cnccn3)n2)ccc1Cl` it is 52.2%. For `Cc1nc(-c2cn(CCN)nn2)n(-c2ccc3c(c2)CCC3)n1` the value was 56.5%; for `O=C(NCCCn1cccn1)N1CCCC1c1cccs1` (centres undefined), 25.2%. On to `c1ccc(CNC2CCc3ncnn3C2)nc1` (centres undefined), for which the INHIBITION is reported as -0.847%. `CCCN(CCS(C)(=O)=O)C1CCc2ccccc2C1` (centres undefined): the INHIBITION came to 53.5%. Turning to `CC1COCCN1C(=O)COc1ccc(Oc2ccccn2)cc1` (centres undefined), the INHIBITION was 8.99%. Take `COCCNC(=O)[C@H]1C[C@@H]2CCN(c3ccncn3)C[C@H]2O1`: the INHIBITION was 7.53%.

For the compound `CCCC(=O)N(CC)C(c1cccnc1)c1ccc2c(c1)CCO2` (centres undefined), the INHIBITION was 29.4%. For `Cc1csc(NC(=O)C2CSCCC(=O)N2)n1` (centres undefined) the value was 24.5%.
